Source: PubChem BioAssay
Tau FP inhib – blocks human tau fibril formation measured by polarization; K18 P301L tau heparin fibrillization, Alexa594 FP, 6 h; Potency, µM (titrated, usually from 57.7 µM), without a hit: at the highest dose activity, negative = inhibition, actives largely listed as inhibitors; 0.39% of 280,000 active; also: nearly all actives have a fitted effect of over 55% in size
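Human tau K18 […] P301L fragment, 15 uM unlabeled plus 0.24 uM Alexa 594-labeled tau (final), with compound and 20 uM heparin in 100 mM sodium acetate pH 7; 6 hr at 37 C, then Alexa 594 FP read.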
JMJD2E inh – JMJD2E (human) inhibition; JMJD2E catalytic domain, FDH-coupled NADH fluorescence (FDH is formaldehyde dehydrogenase); B2RXH2; 1.6% of 230,000 active; Potency, µM (titrated, usually from 57.1 µM), without a hit: at the top dose activity change, negative = inhibition, hits mostly inhibitors; active = well fitted inhibition curve with a large enough effect, not every such curve was filed as active; inconclusive = small, poorly fitted or top-dose-only effect, or another doubt; inactive = no such curve, though single readings can be large or run the other way;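 also: 0% = wells with enzyme and -100% = buffer wells without enzyme; nearly all actives have a fitted effect of over 50% in size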
Tau ThT inhib – tau fibrillization inhibition (ThT binding) | recombinant tau K18 P301L, heparin-induced fibrillization, ThT fluorescence | Potency, µM (titrated, usually from 57.4 µM), for the others: at the top dose activity, negative = inhibition, hits mostly inhibitors | 2.1% of 270,000 active | AID 1460; also: nearly all actives have a fitted effect of over 55% in size
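ThT emission at 510 nm, taken 1 hr after adding 30 uM dye, quantifies aggregates formed when 20 uM heparin acts on human tau K18 P301L for 6 hr at 37 C.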
HPGD block – HPGD (human) dehydrogenase inhibition. P15428. purified HPGD, NADH fluorescence kinetic, PGE2 substrate. Potency, µM, for the others: at the top dose activity change, negative = inhibition, actives largely listed as inhibitors. 4.3% of 150,000 active. AID 894; active = well fitted inhibition curve with a large enough effect, not every such curve was filed as active; inconclusive = small, poorly fitted or top-dose-only effect, or another doubt; inactive = no such curve, though single readings can be large or run the other way
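NADH formation kinetics: reaction with 30 uM PGE2 and 1 mM NAD+ (final), 20 nM enzyme, Tris-HCl pH 8 with Tween 20, after 15 min compound preincubation at room temperature. Fluorescence change, last versus first of five reads.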
Tau fluor cs – counter-screen for tau fibril formation inhibitors | tau K18 P301L (four-repeat tau fragment) Alexa594 fluorescence, heparin fibrillization | Potency, µM (doses to about 57.7 µM), inactives show top-dose activity change, negative = decrease | 0.93% of 280,000 active | AID 1463; also: nearly all actives have a fitted effect of over 55% in size
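Human K18 P301L tau (15 uM unlabeled plus 0.24 uM Alexa 594-labeled, final) in 100 mM sodium acetate pH 7 was mixed with compound and 20 uM heparin and incubated 6 hr at 37 C.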
ALDH1A1 block – inhibitors of human aldehyde dehydrogenase 1A1. P00352. Purified ALDH1A1, NADH fluorescence, propionaldehyde substrate. Potency, µM (doses to about 75.3 µM), without a hit: top-dose activity, negative = inhibition, actives largely listed as inhibitors. 7.3% of 220,000 active; active = well fitted inhibition curve with a large enough effect, not every such curve was filed as active; inconclusive = small, poorly fitted or top-dose-only effect, or another doubt; inactive = no such curve, though single readings can be large or run the other way;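 also: plate controls were no enzyme wells and a reference inhibitor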
Target sequence (P00352 whole entry, looked up): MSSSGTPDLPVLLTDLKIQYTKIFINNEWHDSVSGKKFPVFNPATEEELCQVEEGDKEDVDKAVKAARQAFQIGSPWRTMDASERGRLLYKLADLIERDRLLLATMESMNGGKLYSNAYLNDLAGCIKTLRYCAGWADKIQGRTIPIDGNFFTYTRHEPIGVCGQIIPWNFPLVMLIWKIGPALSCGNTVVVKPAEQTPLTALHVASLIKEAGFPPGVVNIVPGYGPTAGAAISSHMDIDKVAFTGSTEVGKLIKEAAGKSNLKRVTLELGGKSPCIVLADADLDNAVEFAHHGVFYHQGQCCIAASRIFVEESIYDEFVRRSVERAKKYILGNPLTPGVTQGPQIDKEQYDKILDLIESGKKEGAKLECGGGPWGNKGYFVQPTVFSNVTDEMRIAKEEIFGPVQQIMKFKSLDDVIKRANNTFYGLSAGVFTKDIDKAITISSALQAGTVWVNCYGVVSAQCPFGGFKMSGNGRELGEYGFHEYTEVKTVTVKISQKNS
Starred values were filed as active, the others as inactive; [ ] = dose if it differs, or a comment. Hits are enriched below; roughly 9.9% of the tested compounds scored in any of these assays. Unless noted, calls follow the shape of the dose curve; as a rule, active = well fitted curve in the direction sought with a large enough effect; inconclusive = small, poorly fitted or top-dose-only effect, or another doubt; inactive = no such curve, though single readings can be large; an effect the other way counts as inactive or inconclusive. Unless noted, % is scaled to controls: 0 for no effect and ±100 for the full control effect; potency is read from the fitted curve at half-maximal effect.

How did NNC(=O)CS(=O)(=O)c1ccc(Cl)cc1 do in these assays?
Tau FP inhib: -4.3%; JMJD2E inh: 57.1%; Tau ThT inhib: -14.8%; Tau fluor cs: -13.9%; ALDH1A1 block: inconclusive

How did COc1cccc2c(SCC(=O)N/N=C/c3ccccc3)cc(C)nc12 do in these assays?
Tau FP inhib: -4.4%; JMJD2E inh: -9.5%; Tau ThT inhib: -13.7%; Tau fluor cs: -10.0%; ALDH1A1 block: -5.8%

How did Cc1cccc2sc(NS(C)(=O)=O)nc12 do in these assays?
Tau FP inhib: 1.5%; JMJD2E inh: 3.2%; Tau ThT inhib: -2.1%; Tau fluor cs: 2.8%; ALDH1A1 block: 12.6%

How did Cc1cccc([C@H]2[C@@H]3C=CCC[C@@H]3C(=O)N2Cc2ccccc2)c1 do in these assays?
Tau FP inhib: 7.9%[81.3 µM]; Tau ThT inhib: -8.9%[81.4 µM]; HPGD block: -17.4%; Tau fluor cs: -5.2%[81.3 µM]; ALDH1A1 block: 28.2µM*

What do the screens show for `CCN1C(=O)c2ccc(C(=O)NCc3ccccc3)cc2C1=O`?
Tau FP inhib: -1.3%; JMJD2E inh: 12.4%; Tau ThT inhib: 15.3%; HPGD block: -18.5%; Tau fluor cs: 10.6%; ALDH1A1 block: 4.47µM*

How did COc1ccc(/C=N/n2c(-c3cccs3)n[nH]c2=S)cc1 do in these assays?
Tau FP inhib: -1.6%; JMJD2E inh: -25.9%; Tau ThT inhib: inconclusive; HPGD block: 3.98µM*; Tau fluor cs: -21.0%; ALDH1A1 block: -8.7%

How did CC(C)CCNC(=O)c1ccc2nc(CCc3ccccc3)oc2c1 do in these assays?
Tau FP inhib: -6.7%; Tau ThT inhib: 10.9%; Tau fluor cs: 6.4%

What do the screens show for `S=c1[nH]nc(-c2cc3c(s2)-c2ccccc2CC3)o1`?
Tau FP inhib: 13.0%; JMJD2E inh: inconclusive; Tau ThT inhib: 12.6µM*; HPGD block: inconclusive; Tau fluor cs: inconclusive; ALDH1A1 block: inconclusive

What do the screens show for `CCC[C@@H]1C[C@@]1(CCC)C(NP(=O)(c1ccccc1)c1ccccc1)c1ccc(Cl)cc1` (stereo partly specified)?
Tau FP inhib: 3.8%; JMJD2E inh: 25.1µM*; Tau ThT inhib: inconclusive; HPGD block: -14.8%; Tau fluor cs: -2.3%; ALDH1A1 block: -13.8%

Results for COc1cc2[nH]c(=S)n(CCN3CCOCC3)c(=O)c2cc1OC ?
Tau FP inhib: 5.7%; JMJD2E inh: -6.6%; Tau ThT inhib: -1.8%; HPGD block: -21.0%; Tau fluor cs: 3.6%; ALDH1A1 block: -15.1%

What do the screens show for `COc1cccc(C(=O)COC(=O)C(C)N2C(=O)c3ccccc3C2=O)c1` (stereo unspecified)?
Tau FP inhib: -4.2%; JMJD2E inh: -2.3%; Tau ThT inhib: -0.3%; HPGD block: -17.4%; Tau fluor cs: -6.8%; ALDH1A1 block: -15.2%

Results for Cc1ccc2c(Cl)c(C(=O)NCC3CCCO3)sc2c1 (stereo unspecified) ?
Tau FP inhib: 6.8%; JMJD2E inh: 3.0%; Tau ThT inhib: -13.9%; HPGD block: 14.1µM*; Tau fluor cs: -6.2%; ALDH1A1 block: -9.0%

How did CC(C)C(=O)NC(=S)Nc1ccccc1C(=O)Nc1ccccc1 do in these assays?
Tau FP inhib: 0.4%; JMJD2E inh: -3.4%; Tau ThT inhib: -4.9%; HPGD block: -9.7%; Tau fluor cs: -0.8%; ALDH1A1 block: -1.2%

Results for C=CCN1C(=O)C2(c3ccccc31)C1CCCC=C1C(C#N)=C(N)C2(C#N)C#N (stereo unspecified) ?
Tau FP inhib: inconclusive; JMJD2E inh: -12.6%; Tau ThT inhib: inconclusive; HPGD block: -13.1%; Tau fluor cs: -7.6%; ALDH1A1 block: 10µM*

Results for COc1ccc(C(Nc2ccccn2)c2ccc3ccc(C)nc3c2O)cc1C (stereo unspecified) ?
Tau FP inhib: 2.8%; Tau ThT inhib: 15.8µM*; Tau fluor cs: -19.2%

How did CCOc1ccccc1CNS(=O)(=O)c1ccc2[nH]c(=O)ccc2c1 do in these assays?
Tau FP inhib: -1.4%; Tau ThT inhib: 1.2%; Tau fluor cs: -0.7%

What do the screens show for `CNC(=S)N1CCN=C1Nc1nc(C)cc(C)n1`?
Tau FP inhib: 2.0%; JMJD2E inh: -6.5%; Tau ThT inhib: -0.9%; Tau fluor cs: 1.0%; ALDH1A1 block: -5.8%
